An excerpt weighted towards active compounds, which were near 4.2% of everything screened.
ssDAF-12 act – activators of S. stercoralis DAF-12 nuclear receptor; activation, % at 6.8 µM; hit rate 1% among 370,000; HEK293 ssDAF-12/GRIP1 lit1-tk-luc reporter, luminescence; % of 3 µM dafachronic acid response;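 active means activation above the mean over all tested compounds plus 3 SD, cut at about 0.9% in these data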;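 further: 0% = DMSO-only wells and 100% = 3 µM delta7-dafachronic acid wells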
hcDAF12 agonist – activators of H. contortus DAF-12 nuclear receptor; activation, % at 6.8 µM; hit rate 1.4% among 370,000; HEK293 hcDAF-12 lit1-tk-luc reporter, luminescence; 0% DMSO, 100% Δ7-dafachronic acid;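 active means activation above the mean of all tested compounds plus 3 SD, cut at about 5.5% in these data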;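 further: 100% = response to 3 µM Δ7-dafachronic acid high control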
Wnt bcat act – activators of Wnt/beta-catenin signaling; Wnt/beta-catenin reporter cell assay, activator, plate reader; hit rate 1.2% among 300,000; activation, % at 9.35 µM; in the data active means activation above about 30%, passing the limit was not always enough; inconclusive means no clear call, values can overlap the other calls;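 further: 0% = neutral control wells and 100% = positive control wells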
esBAF inh – inhibitors of esBAF chromatin remodeling in mouse ES cells. hit rate 2% among 350,000. Bmi1-luciferase knock-in reporter, 24 h; 100% = twice the neutral-well signal. reporter increase, % at 12.5 µM; in the data active means activation above about 40%; inconclusive means no clear call, values can overlap the other calls;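 further: 0% = median of the plate's neutral control wells and 100% = double that signal; a rise in the Bmi1 reporter signal indicates esBAF inhibition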
DAX1 inh – blocks DAX1 repression of SF-1 activated StAR promoter. AID 652010. inhibition, % at 6.8 µM. HEK293T StAR-luciferase reporter, SF-1/DAX-1 repression relief. hit rate 1.1% among 370,000;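 active means inhibition above the mean over all tested compounds plus 3 SD, cut at about 3.6% in these data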;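 further: 0% = DAX-1 cells with DMSO and 100% = cells lacking DAX-1 with DMSO; higher inhibition means more luminescence from relief of DAX-1 repression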
hgDAF12 agonist – activates the H. glycines DAF-12 receptor ligand-binding domain | HEK293 GAL4-hgDAF12 UAS-luciferase reporter, agonist luminescence; normalized to butyrate control | activation, % at 6.8 µM | hit rate 1.8% among 370,000;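 active means activation above a cutoff set at the mean of all screened compounds plus 3 SD, cut at about 10% in these data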;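 further: 0% = DMSO wells and 100% = sodium butyrate wells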
LXRb hcDAF ctr – LXR-beta agonism as hcDAF-12 counter-screen; shares compounds with hcDAF12 agonist; 3,400 tested, under 10 active; activation, % at 6.8 µM; HEK293 Gal4-LXR tk-luc reporter, luminescence, 24 h; normalized: DMSO 0%, positive control 100%; AID 743027;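 active means mean percent activation of the reporter above a cutoff set as the average over tested compounds plus their standard deviation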
Target sequence (P55055 whole entry, looked up, the tested form may be a part): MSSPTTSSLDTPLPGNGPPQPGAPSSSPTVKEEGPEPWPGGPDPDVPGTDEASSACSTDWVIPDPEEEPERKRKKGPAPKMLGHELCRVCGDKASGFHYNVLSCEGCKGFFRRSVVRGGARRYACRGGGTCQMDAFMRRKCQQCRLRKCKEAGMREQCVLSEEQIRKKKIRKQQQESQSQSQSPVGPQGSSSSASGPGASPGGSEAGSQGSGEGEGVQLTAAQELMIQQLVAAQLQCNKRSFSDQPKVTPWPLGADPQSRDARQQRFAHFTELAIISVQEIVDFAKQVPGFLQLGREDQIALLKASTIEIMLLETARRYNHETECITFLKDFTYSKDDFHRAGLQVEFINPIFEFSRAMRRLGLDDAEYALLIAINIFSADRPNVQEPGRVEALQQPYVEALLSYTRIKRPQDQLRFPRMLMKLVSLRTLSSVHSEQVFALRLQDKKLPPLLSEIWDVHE
hcDAF12 ag – hcDAF-12 agonism, confirmation assay; activation, % at 6.8 µM; shares compounds with hcDAF12 agonist; HEK293 hcDAF-12 lit1-tk-luc reporter, luminescence; % of Δ7-dafachronic acid response; hit rate 61% among 3,400;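 active means mean activation across triplicate tests above the threshold derived from the earlier primary screen, cut at about 5.5% in these data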;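 further: 0% = DMSO only wells and 100% = 3 µM Δ7-dafachronic acid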
* = called active by the depositor; ? = inconclusive; . = no result given.

SMILES	ssDAF-12 act	hcDAF12 agonist	Wnt bcat act	esBAF inh	DAX1 inh	hgDAF12 agonist	LXRb hcDAF ctr	hcDAF12 ag
Cc1ccc(N/N=C(\C#N)C(=N)N2CCCCC2)cc1	1.2*	6.9*	1.6	9.2	2.8	18.9*	1.6	10.8*
CCCC(=O)Nc1ccc2c(c1)C(=O)N(C)C[C@@H](OC)[C@@H](C)CN(C(=O)C1CCCC1)[C@@H](C)CO2	.	.	.	0.5	.	.	.	.
COc1ccccc1-c1nc(SCc2ccccn2)n[nH]1	0.6	6.9*	3.4	59.5*	2.1	8.2	0.4	9.0*
CN(C)CC(=O)Nc1ccc2c(c1)[C@H]1C[C@H](CC(=O)N3CCOCC3)O[C@H](CO)[C@H]1O2	.	.	.	6.0	.	.	.	.
Cc1csc(NC(=O)c2cc3c(s2)CCCC3)n1	0.2	11.1*	.	-21.5	1.8	12.0*	1.4	7.0*
C=CCNC(=S)Nc1c(C(=O)OC)[nH]c2cc(OC)ccc12	0.6	9.7*	11.0	.	0.8	7.3	0.5	7.5*
CCC(=O)Nc1ccc2c(c1)C(=O)N(C)C[C@@H](OC)[C@H](C)CN(CC1CC1)[C@@H](C)CO2	.	.	.	0.5	.	.	.	.
COc1ccc(Cl)cc1/C=C/c1ccc2cccc(O)c2n1	0.3	7.7*	10.6	.	-0.5	6.4	0.1	3.3
Cc1noc(C)c1NC(=O)Nc1ccc2c(c1)C(=O)N([C@@H](C)CO)C[C@H](C)[C@@H](CN(C)C(=O)NC(C)C)O2	.	.	.	-1.6	.	.	.	.
Cc1nn(-c2ccc(Cl)cc2)c(=O)c2ccccc12	1.1*	7.2*	?	.	2.7	9.4	0.6	9.9*
Cc1ccc(NC(=S)N2CCC(O)CC2)c(C)c1	-0.8	-1.6	-1.5	.	-0.8	1.4	.	.
N#Cc1cccc(-c2ccc3c(c2)[C@H]2[C@H](CCN2C(=O)c2ccncc2)[C@H](CO)N3)c1	.	.	.	18.1	.	.	.	.
CCOC(=O)N1CCN(C(=O)c2cc3c(=O)n4cccc(C)c4nc3s2)CC1	-0.4	7.4*	-1.3	0.6	0.1	1.8	-0.4	3.4
Cn1c(=N)n(CC(=O)c2ccc(Br)s2)c2ccccc21	2.8*	14.5*	.	.	3.0	11.6*	1.6	16.3*
CC(C)c1ccc(-c2cc(C(=O)NN3CCN(C)CC3)c3ccccc3n2)cc1	0.7	7.3*	.	.	2.1	8.5	0.2	6.0*
COc1ccccc1-c1ccc2c(c1)[C@@H]1[C@@H](CCN1S(=O)(=O)c1ccccc1F)[C@H](CO)N2	.	.	.	-1.4	.	.	.	.
Cn1cc([N+](=O)[O-])c(C(=O)N/N=C\c2c[nH]c3ccccc23)n1	0.4	16.3*	.	10.8	0.1	-0.9	-0.1	2.8
O=C(O)c1ccc(N=Nc2c(O)ccc3ncccc23)cc1	0.6	6.6*	0.1	-3.7	2.5	11.8*	1.3	10.2*
COc1cc(Cl)ccc1OCc1cc(C(=O)N2C[C@]3(C)C[C@H]2CC(C)(C)C3)no1	-0.3	1.5	25.9	.	2.1	7.9	.	.
O=c1cc(O)nc(SCc2ccccc2)[nH]1	-1.6	6.7*	-3.3	6.9	0.2	-2.4	0.0	1.8
Cc1ccc(OC(C)C(=O)N2CCc3ccccc32)cc1 (stereo unspecified)	-0.1	9.4*	0.4	4.8	0.7	1.1	-0.1	2.7
COc1cccc(-c2ccc(C3=CC(=O)CC(C)(C)C3=O)cc2)c1OC	-1.3	-1.8	0.2	16.4	-0.8	-4.4	.	.
NS(=O)(=O)c1ccc(CCNc2nc3c(-c4cccc(F)c4)nnn3c3ccccc23)cc1	1.3*	7.1*	-2.9	-11.3	0.1	0.5	-0.6	1.0
O=C(Nc1cccc(F)c1)Nc1ccccn1	-0.6	8.7*	.	38.1	1.1	8.3	0.6	1.3
O=C(Nc1cccc2cccnc12)c1cccc2ccccc12	-1.4	-0.3	-1.7	0.4	0.6	2.2	.	.
CCOc1ccccc1NC(=O)CNC(=O)N1CC(=O)Nc2ccccc21	-0.4	7.0*	-2.1	1.6	3.5	1.6	-0.2	3.3
CC(=O)c1ccc(NC(=O)c2onc(C)c2Cl)cc1	-0.3	7.8*	19.4	21.1	2.6	9.4	1.1	6.4*

Screening data deposited in PubChem BioAssay by several laboratories.
